Where “and” joins values, the source holds several entries; their conditions need not be identical. Equal entries are not always repeated. Compounds without any hit were thinned out: in the full panel of roughly 83,000, 20% have a hit.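 96-well plates, one dose, 48 hours. Percent growth reported; active if below 10.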 Calls of active or inactive are those of the source.
Legend:
Assay in all cases: NCI-60 one-dose screen, 48 h (100 = growth as untreated, 0 = no growth, -100 = all killed)
Settings in all cases: 10 µM unless noted
SK-MEL-2 melanoma = test system: SK-MEL-2 melanoma
EKVX NSCLC = test system: EKVX NSCLC
SN12C renal = test system: SN12C renal
UO-31 renal = test system: UO-31 renal
TK-10 renal = test system: TK-10 renal
ACHN renal = test system: ACHN renal
CAKI-1 renal = test system: CAKI-1 renal
A498 renal = test system: A498 renal
HL-60(TB) leukemia = test system: HL-60(TB) leukemia
CCRF-CEM leukemia = test system: CCRF-CEM leukemia

Row | Structure (SMILES) | growth (SK-MEL-2 melanoma) | growth (EKVX NSCLC) | growth (SN12C renal) | growth (UO-31 renal) | growth (TK-10 renal) | growth (ACHN renal) | growth (CAKI-1 renal) | growth (A498 renal) | growth (HL-60(TB) leukemia) | growth (CCRF-CEM leukemia)
1 | C/C(=C(\c1ccc(OCCN2CCOCC2)cc1)c1ccc(OC(=O)Cc2ccccc2)cc1)c1ccc(Cl)cc1 | 81.5% (inactive) | 95.4% (inactive) | 91.2% (inactive) | 85.5% (inactive) | 90.8% (inactive) | 112% (inactive) | 78.7% (inactive) | 96.8% (inactive) | 82.9% (inactive) | 84.9% (inactive)
2 | C[C@]12CC[C@H]3[C@@H](CC=C4c5nc(N)sc5CC[C@@]43C)[C@@H]1CC[C@@H]2O | 98% (inactive) | 101% (inactive) | 93.8% (inactive) | 96.3% (inactive) | 102% (inactive) | 106% (inactive) | 91.7% (inactive) | 86% (inactive) | 87.8% (inactive) | 91.2% (inactive)
3 | CC(=O)Nc1nc2c(s1)C1=CC[C@H]3[C@@H]4CC[C@H](OC(C)=O)[C@@]4(C)CC[C@@H]3[C@@]1(C)CC2 | 50.3% (inactive) | 82.9% (inactive) | 69.7% (inactive) | 72.7% (inactive) | 96.2% (inactive) | 67.7% (inactive) | 24.4% (inactive) | 62.1% (inactive) | 43.4% (inactive) | 57.7% (inactive)
4 | Nc1ccc(P(=O)(O)O)cc1 | 120% (inactive) and 99.4% (inactive) | 95.7% (inactive) | 103% (inactive) and 101% (inactive) | 90.8% (inactive) and 91.8% (inactive) | 119% (inactive) and 97.4% (inactive) | 98.7% (inactive) and 105% (inactive) | 102% (inactive) and 99.5% (inactive) | 105% (inactive) and 108% (inactive) | 136% (inactive) and 106% (inactive) | 97.5% (inactive) and 95.4% (inactive)
5 | N[C@@H](CCC(=O)CCl)C(=O)O | 87.6% [20 µM] (inactive) | 101% [20 µM] (inactive) | 89% [20 µM] (inactive) | 91% [20 µM] (inactive) | 101% [20 µM] (inactive) | 97.9% [20 µM] (inactive) | 97% [20 µM] (inactive) | 110% [20 µM] (inactive) | 101% [20 µM] (inactive) | 97.6% [20 µM] (inactive)
6 | [N-]=[N+]=CC(=O)CCC(=O)C=[N+]=[N-] | 113% (inactive) | 105% (inactive) | 107% (inactive) | 71.3% (inactive) | 114% (inactive) | 95% (inactive) | 97.4% (inactive) | – | 76.4% (inactive) | –
7 | COc1cc2c(cc1OC)-c1c3c(cc4c1[C@@H](C2)N(C)CC4)OCO3 | 87.9% (inactive) | 66.7% (inactive) | 43.8% (inactive) | 9.51% (active) | 67.3% (inactive) | 18.6% (inactive) | 46.9% (inactive) | 57% (inactive) | 32.5% (inactive) | 42.1% (inactive)
8 | COc1ccc(/C=C(/C)[N+](=O)[O-])cc1OC | 8.73% (active) and 0.617% (active) | 65.6% (inactive) and 84.6% (inactive) | -1.3% (active) and 25.2% (inactive) | -63.9% (active) and -93.1% (active) | -49.9% (active) and 70.4% (inactive) | -1.7% (active) and -73% (active) | -6.27% (active) and -71.9% (active) | 112% (inactive) and 97.9% (inactive) | -14.7% (active) and -26% (active) | 0.7% (active) and 20.8% (inactive)
9 | CC12CCC3C4CCC(=O)C=C4CCC3C1CC1CC(=O)OC12 (configuration not stated) | 104% (inactive) | 110% (inactive) | 93.8% (inactive) | 85.5% (inactive) | 89.8% (inactive) | 103% (inactive) | 102% (inactive) | 98.9% (inactive) | 105% (inactive) | 102% (inactive)
10 | O=C/C=C/c1ccco1 | 108% (inactive) | 100% (inactive) | 101% (inactive) | 88.9% (inactive) | 97.7% (inactive) | 109% (inactive) | 95.6% (inactive) | – | 88.2% (inactive) | 100% (inactive)
11 | CC1=C([Te]c2ccccc2)C(=O)c2ccccc2C1=O | 9.62% (active) | -38.6% (active) | 5.18% (active) | -33.4% (active) | -33% (active) | -86.6% (active) | -46.5% (active) | – | 12.7% (inactive) | –
12 | COc1cc(/C=C\[N+](=O)[O-])ccc1OCc1ccccc1 | 89.5% (inactive) | 91.5% (inactive) | 56.6% (inactive) | 30.2% (inactive) | 66.3% (inactive) | 46.4% (inactive) | 73.7% (inactive) | 71.1% (inactive) | 3.4% (active) | 14.5% (inactive)
13 | O=C1NC(=O)C(=C/C=C/c2ccccc2)C(=O)N1 | 74.2% (inactive) | 84.1% (inactive) | -10.6% (active) | -64.3% (active) | 14.8% (inactive) | 2.5% (active) | -12.7% (active) | – | -5.93% (active) | –
14 | CCC(Br)(CC)C(=O)NC(N)=O | 109% (inactive) | 107% (inactive) | 103% (inactive) | 93.2% (inactive) | 104% (inactive) | 109% (inactive) | 98.2% (inactive) | 104% (inactive) | 99.6% (inactive) | 102% (inactive)
15 | CC1=C2[C@H]3OC(=O)[C@@H](C)[C@@H]3CC[C@@]2(C)C=CC1=O | -0.59% (active) | 121% (inactive) | 100% (inactive) | 99.2% (inactive) | 107% (inactive) | 95.7% (inactive) | 112% (inactive) | 125% (inactive) | 87.3% (inactive) | 94.6% (inactive)
16 | O=C=Nc1ccc(Br)cc1 | 109% (inactive) | 102% (inactive) | 111% (inactive) | 102% (inactive) | 109% (inactive) | 114% (inactive) | 104% (inactive) | – | 96.4% (inactive) | 103% (inactive)
17 | C=CC[PH+](c1ccccc1)c1ccccc1.C=CC[PH+](c1ccccc1)c1ccccc1.[Pt+2].[S-]c1ncccn1.[S-]c1ncccn1 | 75% (inactive) | 2.19% (active) | 40.3% (inactive) | -94.5% (active) | -3.54% (active) | -43.3% (active) | 5.27% (active) | – | -5.51% (active) | 6.99% (active)
18 | CN(C)c1ccc(C=C2C(=O)NC(=O)NC2=O)cc1 | 105% (inactive) | 92.4% (inactive) | 77.5% (inactive) | 92.9% (inactive) | 109% (inactive) | 89.3% (inactive) | 78.9% (inactive) | – | 102% (inactive) | 115% (inactive)
19 | CC[C@H](CC[C@@H](C)[C@H]1CC[C@H]2[C@@H]3CC[C@H]4C[C@]5(CC[C@]4(C)[C@H]3CC[C@]12C)OO[C@](C)(C(F)(F)F)O5)C(C)C | 101% (inactive) | 96.2% (inactive) | 81.2% (inactive) | 78.8% (inactive) | 109% (inactive) | 98.7% (inactive) | 81.7% (inactive) | 97.3% (inactive) | 106% (inactive) | 100% (inactive)
20 | C[C@@H]1C/C=C\C(=O)O[C@H](/C=C/C#C/C=C/C(C)(C)[C@@H](O)c2cccc(O)c2Br)[C@@H](C)/C=C/[C@H](C)C[C@H](OC(N)=O)C1 | 15.1% (inactive) | 22% (inactive) | 36.4% (inactive) | 3.1% (active) | 43.5% (inactive) | 35% (inactive) | 6.13% (active) | 41% (inactive) | 3.08% (active) | 25.7% (inactive)
21 | CN(C)C(=S)SSC(=S)N(C)C | 109% (inactive) and 108% (inactive) | 69.4% (inactive) and 92.7% (inactive) | 106% (inactive) and 94.8% (inactive) | 79.1% (inactive) and 80.5% (inactive) | 106% (inactive) and 101% (inactive) | 100% (inactive) | 90.9% (inactive) | 95.1% (inactive) | 113% (inactive) | 68% (inactive) and 91.5% (inactive)
22 | C/C(=N/OC(=O)N(C)C)c1ccc(Cl)c(Cl)c1 | 111% (inactive) | 123% (inactive) | 95% (inactive) | 94.7% (inactive) | 101% (inactive) | 112% (inactive) | 102% (inactive) | – | 112% (inactive) | –
23 | CCCCn1c(=O)c(C(=O)NCc2ccccc2Cl)c(O)c2ccccc21 | 94.3% (inactive) | 56.5% (inactive) | 76.7% (inactive) | 73.4% (inactive) | 84.3% (inactive) | 81.3% (inactive) | 79.6% (inactive) | 71.2% (inactive) | 60.7% (inactive) | 43.7% (inactive)
24 | C[C@]12CCc3sc(Nc4ccc(F)cc4F)nc3C1=CC[C@@H]1[C@@H]2CC[C@]2(C)C(=O)CC[C@@H]12 | 76.4% (inactive) | 78.4% (inactive) | 64.1% (inactive) | 42.9% (inactive) | 50.2% (inactive) | 37.7% (inactive) | 38.4% (inactive) | – | 21.4% (inactive) | 10.1% (inactive)

— PubChem BioAssay (NCI)
